Screens from PubChem BioAssay.
This excerpt belongs to a sample that is enriched for hits.
Tg IFNy HTS: T. gondii growth inhibition under IFN-gamma. Toxoplasma gondii growth in IFN-gamma-treated host cells; stronger effect = lower value. activity change, negative = inhibition, % (test concentration not listed). actives 3.8% (n = 69,000). AID 1259416; in the data active means activity change below about -70%, passing the limit was not always enough;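 further: host cells are HeLa cells infected with Toxoplasma gondii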
* = called active by the depositor; ! = not confirmed by another sample.

Screening COc1cccc(CNC(=O)C2CC3(CO2)CN(S(C)(=O)=O)c2ccccc23)c1 (stereo not drawn) returned Tg IFNy HTS -42.
CO[C@@H]1CN(C)C(=O)c2ccc(NC(=O)c3ccc4c(c3)OCO4)cc2OC[C@@H](C)N(Cc2ccc3c(c2)OCO3)C[C@H]1C was read as Tg IFNy HTS -80*.
CC(C)OCC(=O)Nc1cnn(CC(=O)Nc2ccc(F)cc2)c1 was read as Tg IFNy HTS 2.
`Cc1nnc(SCc2ccc(C#N)cc2)n1C` gave Tg IFNy HTS -50.
CCOc1cccc(C2c3[nH]c4ccccc4c3CCN2C(=O)C2CC2)c1 (stereo not drawn) was read as Tg IFNy HTS inactive.
For CCc1ccccc1NC(=O)N1CCc2nc(-c3cccc(OC)c3)sc2C1 the results were Tg IFNy HTS 30.
Cc1ccc(C(=O)N2CCC3(CC2)Nc2ccc(C)c(C)c2-n2cccc23)cc1F was read as Tg IFNy HTS -6.
`CO[C@@H]1CN(C)C(=O)c2cc(NC(C)=O)ccc2OC[C@H](C)N(Cc2ccncc2)C[C@H]1C` gave Tg IFNy HTS -66.
For C[C@]12CCC3c4ccc(O)cc4CCC3C1CC[C@@H]2OC(=O)CCC1CCCC1 (stereo partly drawn) the results were Tg IFNy HTS -72*!.
For CCN1CCN(CCNC(=O)c2csc(-c3ccc(N4CCCC4)nc3)n2)CC1 the results were Tg IFNy HTS -81*.
`O=C(O)c1cccnc1SCCCN1C(=O)c2cccc3cccc(c23)C1=O` gave Tg IFNy HTS 8.
`Cc1ccc(-c2nc(CNC(=O)c3scnc3C)[nH]c2-c2ccccn2)cc1` gave Tg IFNy HTS -58.
c1cnc(N2Cc3nccn3CC(CN3CCCC3)C2)nc1 (stereo not drawn) was read as Tg IFNy HTS 48.
Cc1nc(C(=O)N2CC[C@@H]3OCCN(C)[C@@H]3C2)cs1 was read as Tg IFNy HTS 42.
`CSc1ccc(C2c3[nH]c4ccccc4c3CCN2C(=O)c2ccc(Cl)cc2)cc1` (stereo not drawn) gave Tg IFNy HTS 60.
CO[C@@H]1C[C@H]2CN(S(=O)(=O)c3cccs3)CCN2C1 was read as Tg IFNy HTS inactive.
For CN1CCC2(CCOCC2NC(=O)c2ccccc2)CC1 (stereo not drawn) the results were Tg IFNy HTS -1.
CC(=O)N1CCC2(CCOCC2NC(=O)c2ccccc2)CC1 (stereo not drawn) was read as Tg IFNy HTS -93*.
Screening COc1ccc(-c2nc(NCC3CCN(Cc4cccc(C)c4)CC3)c3ccccc3n2)cc1 returned Tg IFNy HTS -36.
Cc1oc(C2CCN(C(=O)Cc3ccccc3Cl)CC2)nc1C(=O)N1CCOCC1 was read as Tg IFNy HTS -35.
Screening O=c1c(Nc2ccccc2)c(Nc2ccccc2)c1=O returned Tg IFNy HTS -82*.
Screening Fc1cccc(NC(=S)Nc2ccc3ccccc3c2)c1 returned Tg IFNy HTS -88*.
Screening Cc1c(C(=O)NCCCN2CCOCC2)cc(C(C)(C)C)n1-c1ccccc1 returned Tg IFNy HTS -18.
`COc1ccc(S(=O)(=O)N(C)C[C@@H]2Oc3ccc(NC(=O)Nc4ccc(C(F)(F)F)cc4)cc3C(=O)N([C@H](C)CO)C[C@@H]2C)cc1` gave Tg IFNy HTS -37.
`COC(=O)c1cc(C)nc2c1c(=O)n(Cc1nc(-c3cccc(Br)c3)oc1C)c(=O)n2C` gave Tg IFNy HTS 1.
For FC(F)(F)c1cccc(CC2CN(Cc3nccs3)CCO2)c1 (stereo not drawn) the results were Tg IFNy HTS -48.
`O=C(NCc1cc(=O)n2c(n1)CNCCC2)c1ccsc1` gave Tg IFNy HTS -3.
Cc1[nH]c2ccc(CNC(=O)C3CC(=O)N(Cc4ccccn4)C3)cc2c1C (stereo not drawn) was read as Tg IFNy HTS 5.
CCc1ccccc1NC(=O)Cn1ncc2c(N3CCCCCC3)ncnc21 was read as Tg IFNy HTS 19.
For COc1cccc(-c2nc(Cn3nnc(C(=O)Nc4cccc(Cl)c4C)c3C)c(C)o2)c1OC the results were Tg IFNy HTS -16.
Screening CC1(C)CCC(CN2CCN(c3ccc(C(=O)NS(=O)(=O)c4ccc(NCC5CCOCC5)c([N+](=O)[O-])c4)c(Oc4cnc5[nH]ccc5c4)c3)CC2)=C(c2ccc(Cl)cc2)C1 returned Tg IFNy HTS -80*.
For C[C@H](CO)N1C[C@H](C)[C@@H](CN(C)C(=O)Nc2cccc(C(F)(F)F)c2)OCc2ccccc2-c2ccccc2C1=O the results were Tg IFNy HTS -36.
`O=C1Cc2cc(N3CC(C(=O)O)CC3=O)ccc2N1` (stereo not drawn) gave Tg IFNy HTS 1.
`Nc1nnc(Sc2nc3c(Cl)cc(Cl)cc3s2)s1` gave Tg IFNy HTS -85*.
O=C(c1ccco1)N1Cc2ccccc2C2(CCN(c3cnccn3)CC2)C1 was read as Tg IFNy HTS 13.
For COc1ccc2c(c1)NC1(CCN(C(=O)Nc3ccc(OC)cc3OC)CC1)c1cccn1-2 the results were Tg IFNy HTS 277.
`COCCn1c2c(ccc1=O)CC(NCc1ccco1)CC2` (stereo not drawn) gave Tg IFNy HTS 5.
Screening CN1CCCN(CC(=O)NCc2ccccc2Cn2cccn2)CC1 returned Tg IFNy HTS 1.
For Cc1cccc(-c2ccc(CC3CN(C(=O)CN4CSCC4=O)CCNC3=O)cc2)c1 (stereo not drawn) the results were Tg IFNy HTS -3.
Screening COc1ccc(S(=O)(=O)N2CCN(C(=O)N(C)C)C2C(C)C)cc1 (stereo not drawn) returned Tg IFNy HTS -3.
`Cc1ccc(-n2nnnc2SCC(=O)NC2CCCC2)cc1C` gave Tg IFNy HTS -23.
Screening COc1ccc(OC)c(-c2cc(C(=O)NC(C)c3ccc4c(c3)CCC4)[nH]n2)c1 (stereo not drawn) returned Tg IFNy HTS 75.
For COc1cc2ncnc(Nc3ccc(F)c(Cl)c3)c2cc1OCCCN1CCOCC1 the results were Tg IFNy HTS 6.
`C[C@@H]1CN([C@@H](C)CO)S(=O)(=O)c2ccc(-c3cccc(C#N)c3)cc2O[C@H]1CN(C)C(=O)c1ccccc1` gave Tg IFNy HTS -99*.
`Clc1cccc(Nc2nnc(-c3ccccc3)c3ccccc23)c1` gave Tg IFNy HTS 2.
Screening Cc1ccc(-c2cccc(C(=O)N(C)Cc3nncn3C(C)C)c2)o1 returned Tg IFNy HTS 3.
Screening CC(=O)N1CCC2(CC1)CCn1c(-c3cnn(C)c3)cnc12 returned Tg IFNy HTS -6.
`O=C(CCC1N=C2c3ccccc3N=C(SCc3cc(=O)n4ccccc4n3)N2C1=O)NCc1cccs1` (stereo not drawn) gave Tg IFNy HTS 14.
For CS(=O)(=O)n1nc(-c2cccnc2)nc1NCc1ccc(Cl)cc1 the results were Tg IFNy HTS 3.
Screening Cc1ccc(C)c(-c2coc(-c3ccc(NC(=O)Nc4ccc5c(c4)OCO5)cc3)n2)c1 returned Tg IFNy HTS 34.
CNC(=O)c1cc(=O)n(CC(=O)Nc2ccc(C(C)C)cc2)c2ccccc12 was read as Tg IFNy HTS 8.
`Cc1ccc(-c2coc(-c3ccc(NC(=O)CC(C)C)cc3)n2)c(C)c1` gave Tg IFNy HTS -15.
`O=C(c1cccnc1-c1cccc2c1CCNC2)N1C[C@H]2CC[C@@H]1C2` gave Tg IFNy HTS 5.
`CCCC1C=CCN1C(=O)c1cc(COc2ccccc2)[nH]n1` (stereo not drawn) gave Tg IFNy HTS 6.
Screening Nc1[nH]c(=O)ncc1F returned Tg IFNy HTS -79*!.
`Nc1ccccc1NC(=O)c1ccc(CNc2nccc(-c3cccnc3)n2)cc1` gave Tg IFNy HTS -79*!.
For COc1ccccc1/C=C/c1nn2c(COc3ccc(F)cc3)nnc2s1 the results were Tg IFNy HTS -91*.
Screening O=C(c1cc(Cn2ccc3ccccc32)[nH]n1)N1[C@@H]2CC[C@H]1CC(O)C2 (stereo partly drawn) returned Tg IFNy HTS 2.
